High-throughput results: PubChem, National Center for Advancing Translational Sciences (NCATS)
KCNH2 3.1 block – inhibitors of human KCNH2 3.1 potassium channel isoform | U2OS KCNH2 3.1, thallium flux FluxOr; stronger effect = lower value | activity change, % (tested at about 1.8 µM) | actives 0.95% (n = 340,000) | AID 720553;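 active means maximum activity change below -70%; inconclusive means maximum activity change from -70% to -50%; inactive means maximum activity change above -50%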;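 further: thallium influx rate constant from kinetic fluorescence after stimulation buffer; on the % scale 0 is the no-effect control and ±100 the full control effect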
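U2OS cells transduced with KCNH2 3.1 mutant virus (1.77 x 10^8 /mL, 4 h), plated overnight at 37 C, loaded 45 min with FluxOr dye plus Red40 quencher. Thallium flux rate constant from kinetic reads after stimulation buffer, normalised to controls.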
IDH1 R132H inh – human IDH1 R132H inhibition. Potency, µM (series often up to 76.6 µM), for the others: at the top dose activity change, negative = inhibition, most hits filed as inhibitors. AID 602179. IDH1-R132H enzyme, NADPH consumption, diaphorase/resazurin fluorescence. actives 0.093% (n = 390,000). O75874; further: potency means the concentration at half of the fitted maximal effect; on the % scale 0 is the no-effect control and ±100 the full control effect; nearly all actives have a fitted effect of over 65% in size
Target sequence (O75874 whole entry R132H, stated change not applied): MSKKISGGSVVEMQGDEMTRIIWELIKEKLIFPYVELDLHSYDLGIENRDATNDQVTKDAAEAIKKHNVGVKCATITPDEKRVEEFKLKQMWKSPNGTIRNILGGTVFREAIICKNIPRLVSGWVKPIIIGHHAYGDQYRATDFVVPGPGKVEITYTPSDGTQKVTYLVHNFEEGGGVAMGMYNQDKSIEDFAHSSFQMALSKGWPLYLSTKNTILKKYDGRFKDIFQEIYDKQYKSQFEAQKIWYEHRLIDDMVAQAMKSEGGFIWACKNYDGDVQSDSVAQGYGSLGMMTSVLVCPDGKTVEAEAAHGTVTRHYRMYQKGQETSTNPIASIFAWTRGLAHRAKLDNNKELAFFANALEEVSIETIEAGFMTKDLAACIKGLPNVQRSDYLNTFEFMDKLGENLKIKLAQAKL
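IDH1-R132H (0.5 ug/mL dispensed) in pH 7.5 Tris buffer was preincubated 30 min with compound, then given a substrate mix of 0.016 mM NADPH and 2 mM alpha-KG for 80 min at room temperature; remaining NADPH was read by diaphorase/resazurin fluorescence.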
hERG WT inh – inhibitors of human wildtype KCNH2 potassium channel; AID 720551; actives 0.37% (n = 340,000); U2OS, BacMam KCNH2, thallium flux FluxOr; stronger effect = lower value; activity change, % at 1.84 µM;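 active means maximum activity change below -70%; inconclusive means maximum activity change between -70% and -50%; inactive means maximum activity change above -50%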; further: on the % scale 0 is the no-effect control and ±100 the full control effect
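U2OS cells were transduced with wild-type KCNH2 virus (2.03 x 10^8 / mL) for 4 h at room temperature, then cultured overnight at 37 C. Thallium flux was read with FluxOr dye. Rate constants were normalized to DMSO controls.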
ASM inhibitor – inhibitors of human secretory acid sphingomyelinase; P17405; Potency, µM (series often up to 57.5 µM), for the others: top-dose activity change, negative = inhibition, usual class: inhibitors; AID 504937; actives 0.006% (n = 340,000); placental ASM, HMU-PC fluorogenic substrate, 60 min; further: potency means the concentration at half of the fitted maximal effect
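Steps: dispense placental human ASM, pin compound, wait 10 min at room temperature, add HMU-PC0 substrate at 9 uM final, incubate 60 min at 37 °C, add stop solution raising pH to 10, read fluorescence.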
Anesthetic bind – candidate novel general anesthetic via apoferritin binding; apoferritin/1-aminoanthracene competitive binding, fluorescence; Potency, µM (highest dose often 77.5 µM), for the others: at the highest dose activity change, negative = displacement, hits mostly inhibitors; actives 0.074% (n = 350,000); further: potency means the concentration at half of the fitted maximal effect; on the % scale 0 is the no-effect control and ±100 the full control effect; nearly all actives have a fitted effect of over 20% in size
Target sequence (P02791 2-175 limits assumed): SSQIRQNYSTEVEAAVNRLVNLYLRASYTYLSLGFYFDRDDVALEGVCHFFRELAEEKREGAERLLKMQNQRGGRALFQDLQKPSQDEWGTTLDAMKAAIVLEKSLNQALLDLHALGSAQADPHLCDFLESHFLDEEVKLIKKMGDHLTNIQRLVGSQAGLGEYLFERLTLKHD
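Horse-spleen apoferritin (10 uM) was mixed with 50% saturated 1-aminoanthracene in PBS, exposed to compounds for 10 min at room temperature, and read for fluorescence (ex 380 nm, em 535 nm). Competitive displacement was fitted with a four-parameter Hill equation.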
IDH1 autofl – autofluorescence interference, mutant IDH1 hit counter-screen; shares compounds with IDH1 R132H inh; Resorufin detection reagent fluorescence interference, cell-free; inhibition of signal, % at 51.2 µM; 750 tested, under 10 active; AID 623980;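 further: 0% = wells with normal resorufin and full inhibition = wells lacking resorufin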
WT IDH1 inh – inhibits human wild-type IDH1, mutant selectivity check. WT IDH1 enzyme, NADPH diaphorase/resazurin fluorescence. shares compounds with IDH1 R132H inh. Potency, µM (top dose mostly 115 µM), for inactives: at the highest dose activity change, negative = inhibition, actives largely listed as inhibitors. actives 9% (n = 750);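 further: potency means the concentration at half of the fitted maximal effect; 0% = full WT IDH1 enzyme control and full inhibition = no enzyme wells; nearly all actives have a fitted effect of over 55% in size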
Target sequence (O75874 whole entry, looked up): as the sequence (O75874 whole entry R132H, stated change not applied) above, with H132R counted along it
mIDH1 confirm – confirmation of human mutant IDH1 inhibitors; Potency, µM (doses to about 76.6 µM), for inactives: at the top dose activity change, negative = inhibition, usual class: inhibitors; AID 624002; IDH1 R132H enzyme, NADPH diaphorase/resazurin fluorescence; shares compounds with IDH1 R132H inh; actives 83% (n = 750); further: potency means the concentration at half of the fitted maximal effect; nearly all actives have a fitted effect of over 50% in size
Starred values were filed as active, the others as inactive; i = inactive; ? = inconclusive; / = not tested or not shown; [ ] = remark or other dose. Hits are enriched below; roughly 1.2% of the tested compounds scored in any of these assays. Unless noted, the call rests on the fitted dose curve; in most records, active means well fitted curve in the direction sought with a large enough effect; inconclusive means small, poorly fitted or top-dose-only effect, or another doubt; inactive means no such curve, though single readings can be large; an effect the other way counts as inactive or inconclusive.

SMILES	KCNH2 3.1 block	IDH1 R132H inh	hERG WT inh	ASM inhibitor	Anesthetic bind	IDH1 autofl	WT IDH1 inh	mIDH1 confirm
CCc1ccccc1NC(=O)Cn1nc(-c2cc(C)ccc2C)c2c(c1=O)CCCC2	/	-7%	/	/	-15%	/	/	/
Cn1c(CSCc2ccc(Cl)cc2Cl)n[nH]c1=S	-4	-10%	13	2%	-24%	/	/	/
CCc1ccc(OCC(=O)Nc2ncn[nH]2)c(Br)c1	/	6%	/	/	-6%	/	/	/
CC1(C)CC(=O)C2=C(C1)NC1=C(C(=O)c3ccccc31)C2c1cc([N+](=O)[O-])ccc1O (centres undefined)	9	?	0	?	?	11	-7%	32µM*
N#Cc1ccccc1Cn1cc(/C=C/[N+](=O)[O-])c2ccccc21	-1	28µM*	-2	-6%	-7%	5	?	20µM*
COC(=O)C/C=C\[C@@H](C)[C@@H](/C=N\OCC[C@@H]1C=C[C@H](OC(C)=O)[C@H](COC(C)=O)O1)OC	/	/	/	/	7%[15.3 µM]	/	/	/
N=c1c(S(=O)(=O)c2ccc(Br)cc2)cc2c(=O)n3ccccc3nc2n1C1CCCC1	-5	-6%	4	-1%	-12%	/	/	/
N[C@@H]1CCN(O)C1=O	/	/	/	/	37%	/	/	/
Cn1c2ccccc2c(=O)c2c(=O)n(C3CCCCCC3)c(C3CCCCC3)nc21	-2	9.3µM*	9	-1%	-12%	4	14µM*	2.8µM*
CCOC(=O)N1CCC2(CC1)C(C#N)=C(N)Oc1n[nH]c(CSc3ccc(C)cc3)c12	-11	?	8	-5%	?	4	0%	28µM*
CCOC(=O)c1c(NC(=O)/C=C/c2ccc3c(c2)OCO3)sc(C)c1C	/	/	/	/	-13%	/	/	/
C[C@H]1CN([C@@H](C)CO)C(=O)c2cccc(NS(=O)(=O)c3ccc(Cl)cc3)c2O[C@@H]1CN(C)CC1CCCCC1	-34	45µM*	-7	-1%	/	-4	4%	32µM*
OCC1(CCOc2ccccc2)CCN(Cc2ccncc2)CC1	-1	-3%	30	-3%	-5%	/	/	/
COC(=O)C1=C(C)N(Cc2ccccc2)C(=NCc2cc(OC)c(OC)c(OC)c2)N[C@H]1c1ccc(Br)cc1	-86*	-7%	-14	-1%	-13%	/	/	/
NNC(=O)c1csc(Cc2c(Cl)sc3ccc(Cl)cc23)n1	-10	52µM*	-1	-8%	-19%	6	14%	-11%
CN(C(=O)c1ccc(OCC=C(c2ccccc2)c2ccccc2)cc1)c1ccccc1I	/	/	/	/	-11%	/	/	/
Cc1cccc2c1N(CCOc1ccc(C(C)(C)C)cc1)C(=O)C2=O	-1	?	-1	-17%	-9%	-4	-18%	25µM*
CC1(C)CC(=O)c2c(Cc3ccccc3)noc2C1	5	9%	0	2%	?	/	/	/
CCOc1ccc(-n2c(=S)sc3c(=O)[nH]c(SCC(=O)NC(C)CC)nc32)cc1 (centres undefined)	-1	37µM*	-7	3%	-6%	0	8.9µM*	32µM*
Cc1cccn2c(=O)cc(CSc3nnc(NC(=O)c4ccc(F)cc4)s3)nc12	/	5%	/	/	-2%	/	/	/
CC(=O)Nc1ccc(C2=NNC(=NCC3CCCO3)SC2)cc1 (centres undefined)	-2	?	-2	-3%	4%	-5	364%	45µM*
CCOc1ccc(-n2cc(-c3ccccc3)c3c(NC4CCCC4)ncnc32)cc1	/	?	/	/	43%	-4	-2%	10µM*
Cc1ccc(C=C2C(=O)c3ccccc3C2=O)o1	-83*	7%	-2	-3%	0%	/	/	/
C[C@@H]1CN([C@H](C)CO)S(=O)(=O)c2ccc(C#Cc3ccccc3F)cc2O[C@H]1CN(C)C(=O)c1ccc2c(c1)OCO2	-5	?	8	/	/	-1	5%	5.6µM*
CN1CCC(N(C)C(=O)c2ccc(Cl)c(S(=O)(=O)N3CCOCC3)c2)CC1	-150*	1%	-194*	-1%	/	/	/	/
SMILES	KCNH2 3.1 block	IDH1 R132H inh	hERG WT inh	ASM inhibitor	Anesthetic bind	IDH1 autofl	WT IDH1 inh	mIDH1 confirm
NS(=O)(=O)c1ccc(N2N=C(c3ccc(Br)cc3)CC2c2ccc(F)cc2)cc1 (centres undefined)	-19	?	2	i	461%	0	2%	?
CC(C)Cn1c(=O)c2sccc2n2c(CCCC(=O)N3CCN(c4ccc(F)cc4)CC3)nnc12	/	16%	/	/	22%	/	/	/
Cc1c(OC(C(=O)O)c2ccccc2)ccc2c(-c3ccccc3)cc(=O)oc12 (centres undefined)	12	?	-5	8%	-6%	6	-7%	13µM*
Cc1ccc(N(C)C(=O)C2CCCN2S(=O)(=O)c2cccc3nsnc23)cc1 (centres undefined)	-1	6%	-1	-4%	-13%	/	/	/
CCOc1ccc(-c2cc3nc(C4CCN(C(=O)OC(C)(C)C)CC4)c(C(=O)O)cn3n2)cc1	3	16µM*	1	32%	?	4	79µM*	14µM*
Cc1ccc(NC(=O)CN2C(=O)S/C(=C\c3cc(Cl)c(OCC(=O)O)c(Cl)c3)C2=O)cc1	-14	37µM*	-7	?	-10%	/	/	/
Cc1ccc(-n2nnnc2SC(C)C(N)=O)c(C)c1 (centres undefined)	-76*	4%	-3	6%	-11%	/	/	/
N#CC1=C(N)C(C#N)(C#N)C(c2cccnc2)C2COCC=C12 (centres undefined)	2	?	1	24%	-3%	4	47%	40µM*
O=C(NC1CCCCC1)C(c1cccs1)N(C(=O)c1ccccn1)c1ccccc1 (centres undefined)	7	?	/	-1%	6%	-1	6%	?
CCCCOc1cccc(C2c3c(-c4cc(C)ccc4O)n[nH]c3C(=O)N2CCOC)c1 (centres undefined)	/	32µM*	/	/	-3%	-11	0%	22µM*
